# Test results reported in PubChem BioAssay (Tox21).
# Values joined by “and” are separate entries in the source; they are usually repeats but may differ in a detail not shown here. Identical values can stand only once. Results filed as inconclusive are left out. A call without a number means that no potency is given here. Some compounds were tested as several samples or in several runs, with calls that do not always agree. Active and inactive are the calls of the source. Unless noted, calls follow the shape of the full dose curve.
# What was measured:
# [1] = qHTS assay to identify small molecule antagonists of the sonic hedgehog signaling (Shh) pathway (AID 1259369); also: nearly all actives have a fitted effect of over 45% in size; also: potency is read from the fitted curve at half-maximal effect
# Procedure, shortened: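 3T3Gli1-Luc, conditioned-medium-stimulated, 24hr cpd, 37C/5% CO2; Gli1-driven firefly Luc luminescence after 30min RT with luciferase reagent. Cells plated 4hr before cpd.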
# [2] = qHTS assay to identify small molecule agonists of the androgen receptor (AR) signaling pathway in the presence of an antagonist - cell viability counter screen (AID 1259379; active = well fitted curve in the direction sought with a large enough effect in the repeat runs; an effect the other way counts as inactive or inconclusive; also: nearly all actives have a fitted effect of over 25% in size; also: potency is read from the fitted curve at half-maximal effect)
# Procedure, shortened: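 Cells: MDA-kb2 (MMTV-luc, AR and GR elements), 3,000/well, 5 hr settle. Added: nilutamide 3.0uM final, then compounds (15 conc.). Incubation: 16 hr, 37C, no CO2. Read-out: CellTiter-Fluor, 1 hr, fluorescence.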
# [3] = qHTS assay to identify small molecule agonists of the estrogen receptor beta (ER-beta) signaling pathway - cell viability counter screen (AID 1259380; active = well fitted curve in the direction sought with a large enough effect in the repeat runs; an effect the other way counts as inactive or inconclusive; also: nearly all actives have a fitted effect of over 30% in size; also: potency is read from the fitted curve at half-maximal effect)
# Procedure, shortened: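 HEK293T ER-beta-UAS-bla; 2% CS-FBS; 6 hr pre-plate, 16 hr cpd at 37C/5% CO2; LiveBLAzer read first, then CellTiter-Glo 30 min RT, luminescence.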
# [4] = target: Estrogen receptor (Homo sapiens) (UniProt P03372); assay: qHTS assay to identify small molecule agonists of the estrogen receptor alpha (ER-alpha) signaling pathway in the presence of an antagonist (AID 1259383); also: nearly all actives have a fitted effect of over 15% in size; also: potency is read from the fitted curve at half-maximal effect; as to activation: top concentration of the series differs between compounds
# Procedure, shortened: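 VM7Luc4E2, endog. ER-alpha + 4×ERE-luc; charcoal-stripped FBS, phenol red-free, 5 d; 24hr plating; +10.0nM ICI-182,780 (final); cpds 15 conc, 22hr, 37C/5% CO2; ONE-Glo luminescence.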
# [5] = qHTS assay to identify small molecule agonists or antagonists of the thyroid stimulating hormone receptor (TSHR) signaling pathway - wild type cell line counter screen (AID 1259384); also: potency is read from the fitted curve at half-maximal effect
# Procedure, shortened: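 Wild-type Hek293 cells, 800/well, 18 h at 37C, then compound with Ro20-1724 for 30 min RT. cAMP by HTRF (cAMP-d2/anti-cAMP cryptate), 1 h RT, fluorescence read. 15 concentrations, triplicates.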
# [6] = target: Thyrotropin receptor (Homo sapiens) (UniProt P16473); assay: qHTS assay to identify small molecule antagonists of the thyroid stimulating hormone receptor (TSHR) signaling pathway (AID 1259385); also: nearly all actives have a fitted effect of over 20% in size; also: potency is read from the fitted curve at half-maximal effect
# Procedure, shortened: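 TSHR-HEK293 cells (800/well) plated 18 h, then compounds with Ro20-1724 and TSH at 1.5 ng/mL final, 30 min at room temperature. cAMP quantified by HTRF (cAMP-d2/anti-cAMP-cryptate, 1 h); 15 concentrations in triplicate.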
# [7] = target: Androgen receptor (Homo sapiens) (UniProt P10275); assay: qHTS assay to identify small molecule agonists of the androgen receptor (AR) signaling pathway in the presence of an antagonist (AID 1259381); also: nearly all actives have a fitted effect of over 15% in size; also: potency is read from the fitted curve at half-maximal effect
# Procedure, shortened: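 MDA-kb2 cells, 3,000/well, rested 5hr at 37C/0% CO2 → nilutamide 3.0uM final or buffer → compounds, 15 conc. → 16hr at 37C → ONE-Glo, 30min RT → luminescence.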
# [8] = qHTS assay to identify small molecule antagonists of the estrogen receptor beta (ER-beta) signaling pathway - cell viability counter screen (AID 1259382; active = well fitted curve in the direction sought with a large enough effect in the repeat runs; an effect the other way counts as inactive or inconclusive; also: nearly all actives have a fitted effect of over 55% in size; also: potency is read from the fitted curve at half-maximal effect)
# Procedure, shortened: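 Cells: ER-beta-UAS-bla HEK293T, 2,000/well, 2% CS-FBS, 6 hr settle. Cpd + E2 (1nM final), 16 hr, 37C/5% CO2. Bla FRET substrate 2 hr RT, then CellTiter-Glo 30 min RT, luminescence.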
# [9] = target: Estrogen receptor beta (Homo sapiens) (UniProt Q92731); assay: qHTS assay to identify small molecule agonists of the estrogen receptor beta (ER-beta) signaling pathway (AID 1259377; active = well fitted activation curve with a large enough effect in the signal ratio in the repeat runs, not every such curve was filed as active; the % refers to the signal ratio)
# Procedure, shortened: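 Reporter cells (HEK293T, ER-beta-UAS-bla) receive compounds or DMSO after a 6 hr pre-incubation. They then incubate 16 hr at 37C/5% CO2, and fluorescence from LiveBLAzer B/G substrate is measured after 2 hours at room temperature.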
# [10] = target: Estrogen receptor beta (Homo sapiens) (UniProt Q92731); assay: qHTS assay to identify small molecule antagonists of the estrogen receptor beta (ER-beta) signaling pathway (AID 1259378; active = well fitted inhibition curve with a large enough effect in the signal ratio in the repeat runs, not every such curve was filed as active; the % refers to the signal ratio; also: potency is read from the fitted curve at half-maximal effect)
# Procedure, shortened: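 ER-beta-UAS-bla HEK293T cells in 2% charcoal-stripped FBS medium treated with compound plus 1nM final 17-beta-estradiol for 16 hr at 37C. Beta-lactamase reporter read by FRET substrate fluorescence after 2 hours at room temperature.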
# Thyrotropin receptor (Homo sapiens), sequence (P16473 whole entry, looked up): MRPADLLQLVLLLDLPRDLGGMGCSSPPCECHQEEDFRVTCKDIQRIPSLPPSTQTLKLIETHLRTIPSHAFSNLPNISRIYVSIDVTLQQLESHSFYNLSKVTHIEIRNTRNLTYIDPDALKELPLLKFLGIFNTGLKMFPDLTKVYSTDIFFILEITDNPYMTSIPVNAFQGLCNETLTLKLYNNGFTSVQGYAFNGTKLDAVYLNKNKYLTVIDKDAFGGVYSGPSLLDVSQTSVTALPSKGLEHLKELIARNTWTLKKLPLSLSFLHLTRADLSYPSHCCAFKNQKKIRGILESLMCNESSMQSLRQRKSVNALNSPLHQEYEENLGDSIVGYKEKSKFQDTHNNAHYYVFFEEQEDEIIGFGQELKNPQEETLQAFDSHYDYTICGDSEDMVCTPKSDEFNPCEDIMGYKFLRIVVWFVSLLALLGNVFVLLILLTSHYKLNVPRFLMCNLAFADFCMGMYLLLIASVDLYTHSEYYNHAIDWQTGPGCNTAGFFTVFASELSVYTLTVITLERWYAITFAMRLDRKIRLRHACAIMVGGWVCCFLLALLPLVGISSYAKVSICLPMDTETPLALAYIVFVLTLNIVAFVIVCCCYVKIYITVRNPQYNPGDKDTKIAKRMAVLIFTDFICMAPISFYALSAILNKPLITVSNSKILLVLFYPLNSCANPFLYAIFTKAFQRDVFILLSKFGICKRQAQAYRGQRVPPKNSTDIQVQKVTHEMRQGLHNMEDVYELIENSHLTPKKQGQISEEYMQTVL
# Estrogen receptor (Homo sapiens), sequence (P03372 whole entry, looked up): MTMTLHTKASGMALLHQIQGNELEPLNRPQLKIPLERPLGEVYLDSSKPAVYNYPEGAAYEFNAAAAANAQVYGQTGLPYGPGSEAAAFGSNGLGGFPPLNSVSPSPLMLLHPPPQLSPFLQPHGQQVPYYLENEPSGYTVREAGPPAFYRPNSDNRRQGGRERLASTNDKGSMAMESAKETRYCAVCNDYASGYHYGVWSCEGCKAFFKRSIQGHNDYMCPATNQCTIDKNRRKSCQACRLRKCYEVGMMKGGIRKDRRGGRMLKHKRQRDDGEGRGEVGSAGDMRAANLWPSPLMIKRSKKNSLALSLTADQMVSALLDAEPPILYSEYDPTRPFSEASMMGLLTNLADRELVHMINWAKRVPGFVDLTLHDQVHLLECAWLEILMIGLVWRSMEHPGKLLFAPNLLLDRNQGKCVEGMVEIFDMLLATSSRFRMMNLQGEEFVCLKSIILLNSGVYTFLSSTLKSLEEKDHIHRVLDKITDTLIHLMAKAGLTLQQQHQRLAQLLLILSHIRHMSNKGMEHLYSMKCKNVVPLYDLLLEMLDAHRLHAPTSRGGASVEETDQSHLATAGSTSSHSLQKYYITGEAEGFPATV
# Androgen receptor (Homo sapiens), sequence (P10275 whole entry, looked up): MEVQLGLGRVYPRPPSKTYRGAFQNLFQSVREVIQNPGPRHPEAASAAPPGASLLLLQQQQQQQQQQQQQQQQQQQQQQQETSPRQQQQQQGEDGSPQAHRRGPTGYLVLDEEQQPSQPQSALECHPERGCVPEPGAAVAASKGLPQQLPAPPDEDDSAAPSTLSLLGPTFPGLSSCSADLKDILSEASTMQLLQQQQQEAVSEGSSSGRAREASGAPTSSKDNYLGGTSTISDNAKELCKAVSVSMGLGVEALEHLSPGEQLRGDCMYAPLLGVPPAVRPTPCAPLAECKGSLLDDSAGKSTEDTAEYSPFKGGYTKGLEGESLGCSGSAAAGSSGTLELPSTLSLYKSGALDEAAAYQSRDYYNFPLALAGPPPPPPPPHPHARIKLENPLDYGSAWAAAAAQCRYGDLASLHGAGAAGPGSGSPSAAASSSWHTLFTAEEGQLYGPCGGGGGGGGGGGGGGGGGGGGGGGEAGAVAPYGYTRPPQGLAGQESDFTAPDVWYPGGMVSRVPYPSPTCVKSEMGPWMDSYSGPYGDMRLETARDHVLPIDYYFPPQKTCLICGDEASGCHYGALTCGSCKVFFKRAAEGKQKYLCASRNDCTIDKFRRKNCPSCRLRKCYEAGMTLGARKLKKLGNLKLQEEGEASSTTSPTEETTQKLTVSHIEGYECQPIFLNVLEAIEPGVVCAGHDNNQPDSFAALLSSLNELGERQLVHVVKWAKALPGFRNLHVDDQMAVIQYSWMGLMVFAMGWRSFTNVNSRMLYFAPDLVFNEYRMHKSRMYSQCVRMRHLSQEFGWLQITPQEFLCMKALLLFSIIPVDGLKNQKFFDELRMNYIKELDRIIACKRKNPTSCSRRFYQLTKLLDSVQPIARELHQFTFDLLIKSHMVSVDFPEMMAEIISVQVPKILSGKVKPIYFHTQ
# Estrogen receptor beta (Homo sapiens), sequence (Q92731 whole entry, looked up): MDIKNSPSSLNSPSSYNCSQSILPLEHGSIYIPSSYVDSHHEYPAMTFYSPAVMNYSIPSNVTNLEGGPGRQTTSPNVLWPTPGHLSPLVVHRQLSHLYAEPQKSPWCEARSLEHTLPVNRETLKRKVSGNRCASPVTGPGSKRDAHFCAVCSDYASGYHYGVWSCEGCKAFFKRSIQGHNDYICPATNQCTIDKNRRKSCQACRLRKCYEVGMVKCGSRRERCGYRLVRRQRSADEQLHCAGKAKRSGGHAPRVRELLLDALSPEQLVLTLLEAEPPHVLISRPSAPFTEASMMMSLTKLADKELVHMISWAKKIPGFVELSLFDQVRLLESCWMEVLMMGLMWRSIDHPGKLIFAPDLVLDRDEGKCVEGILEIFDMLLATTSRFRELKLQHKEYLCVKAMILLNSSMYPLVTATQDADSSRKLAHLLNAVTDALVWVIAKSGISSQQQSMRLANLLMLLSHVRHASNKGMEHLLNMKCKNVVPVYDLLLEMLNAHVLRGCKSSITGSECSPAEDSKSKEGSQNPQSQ
smiles,measurement,setting,value
CCCCN(CCCC)C(=S)S,Potency,[1],inactive
same,Potency,[2],inactive
same,Potency,[3],inactive
same,Potency,[4],inactive
CC(O)C(=O)[O][Hg][c]1ccccc1 (centres undefined),Potency,[1],30.6 nM (active)
same,Potency,[2],6.86 µM (active)
same,Potency,[3],4.86 µM (active)
same,Potency,[4],inactive
same,Potency,[5],5.66 µM (active)
same,Potency,[6],54.5 µM (active)
CCNS(=O)(=O)C(F)(F)C(F)(F)C(F)(F)C(F)(F)C(F)(F)C(F)(F)C(F)(F)C(F)(F)F,Potency,[1],32900 nM (active)
same,Potency,[3],23.3 µM (active)
same,Potency,[7],inactive
same,Potency,[8],inactive
same,Potency,[5],inactive
same,Potency,[6],inactive
COP(=S)(OC)Oc1nc(Cl)c(Cl)cc1Cl,Potency,[1],inactive
same,Potency,[2],inactive
same,Potency,[4],inactive
same,Potency,[6],inactive
COP(=O)(OC)O/C(=C\Cl)c1cc(Cl)c(Cl)cc1Cl,Potency,[1],inactive
same,Potency,[7],inactive
same,Potency,[8],inactive
same,Potency,[4],inactive
same,Potency,[5],inactive
CCO/N=C(\CC)C1=C(O)CC(c2c(C)cc(C)cc2C)CC1=O (centres undefined),Potency,[1],5450 nM (active)
same,Potency,[2],inactive
same,Potency,[7],inactive
Cc1c([N+](=O)[O-])c(C)c([N+](=O)[O-])c(C(C)(C)C)c1[N+](=O)[O-],Potency,[1],inactive
same,Potency,[2],inactive
same,Potency,[3],27.3 µM (active)
same,Potency,[6],inactive
O=S(=O)(NS(=O)(=O)C(F)(F)F)C(F)(F)F,Potency,[1],2430 nM (active)
same,Potency,[2],19.3 µM (active)
same,Potency,[8],inactive
N#CCCl,Potency,[1],inactive
same,Potency,[3],25.4 µM (active)
same,Potency,[4],inactive
same,Potency,[5],inactive
same,Potency,[6],inactive
CCCN,Potency,[1],inactive
same,Potency,[2],inactive
same,Potency,[3],inactive
same,Potency,[8],inactive
same,Potency,[5],inactive
same,Potency,[6],inactive
CC1CCCC1,Potency,[1],inactive
same,Potency,[3],inactive
same,Potency,[5],inactive
same,Potency,[6],inactive
O=C1C2(Cl)C3(Cl)C4(Cl)C(Cl)(Cl)C5(Cl)C3(Cl)C1(Cl)C5(Cl)C24Cl (centres undefined),Potency,[1],12 µM (active) and 29.3 µM (active)
same,Potency,[7],13.5 µM (active) and inactive
same,Potency,[8],26.9 µM (active) and 58.5 µM (active)
same,Potency,[5],inactive
[Cl-].[Cl-].[Cl-].[Yb+3],Potency,[1],inactive
same,Potency,[2],inactive
same,Potency,[8],inactive
O=c1[nH]c(Cl)c(Cl)cc1Cl,Potency,[1],inactive
same,Potency,[2],inactive
same,Potency,[7],inactive
same,Potency,[5],inactive
same,Potency,[6],inactive
CCCCC(CC)COC(=O)c1ccccc1C(=O)OCC(CC)CCCC (centres undefined),Potency,[1],inactive
same,Potency,[2],inactive
same,Potency,[4],27.3 µM (active)
same,Potency,[6],inactive
CCOP(=S)(OCC)Oc1cc(C)nc(N(CC)CC)n1,Potency,[9],inactive
same,Potency,[10],inactive
same,Potency,[2],inactive
same,Potency,[3],inactive
same,Potency,[7],inactive
same,Potency,[4],inactive
same,Potency,[5],inactive
same,Potency,[6],30.6 µM (active)
COC(=O)N(OC)c1ccccc1COc1ccn(-c2ccc(Cl)cc2)n1,Potency,[1],68.6 nM (active)
same,Potency,[2],1.37 µM (active)
same,Potency,[3],0.969 µM (active)
same,Potency,[8],inactive
same,Potency,[6],inactive
CSC(C)(C)/C=N/O,Potency,[1],inactive
same,Potency,[2],inactive
same,Potency,[8],inactive
same,Potency,[4],inactive
same,Potency,[5],inactive
same,Potency,[6],inactive
CNC(C)(C)Cc1ccccc1,Potency,[1],inactive
same,Potency,[2],inactive
same,Potency,[8],inactive
same,Potency,[5],inactive
same,Potency,[6],inactive
CCCCCON=O,Potency,[9],inactive
same,Potency,[10],inactive
same,Potency,[2],inactive
same,Potency,[3],inactive
same,Potency,[8],inactive
same,Potency,[5],inactive
same,Potency,[6],inactive
CCCCCCCc1ccc(O)cc1,Potency,[9],inactive
same,Potency,[10],54.5 µM (active)
same,Potency,[2],inactive
same,Potency,[3],54.5 µM (active)
same,Potency,[7],inactive
same,Potency,[8],48.6 µM (active)
same,Potency,[5],inactive
same,Potency,[6],inactive
CC1=C2C[C@H]3[C@@H](CC=C4C[C@@H](O)CC[C@@]43C)[C@@H]2CC[C@]12O[C@@H]1C[C@H](C)CN[C@H]1[C@H]2C,Potency,[1],266 nM (active)
same,Potency,[2],26.6 µM (active)
same,Potency,[7],inactive
same,Potency,[4],inactive
same,Potency,[5],inactive
same,Potency,[6],inactive
c1ccc(N=NNc2ccccc2)cc1,Potency,[8],inactive
same,Potency,[4],inactive
same,Potency,[5],inactive
same,Potency,[6],inactive
O=c1[nH]c2cc(Cl)ccc2n1C1CCNCC1,Potency,[2],inactive
same,Potency,[3],inactive
same,Potency,[7],inactive
same,Potency,[4],inactive
same,Potency,[5],inactive
same,Potency,[6],inactive
Oc1ccc(Cl)c(Cl)c1,Potency,[2],inactive
same,Potency,[8],inactive
same,Potency,[4],inactive
same,Potency,[5],inactive
same,Potency,[6],inactive
N#CSCc1ccccc1,Potency,[10],inactive
same,Potency,[2],inactive
same,Potency,[3],inactive
same,Potency,[8],inactive
same,Potency,[4],inactive
same,Potency,[5],inactive
same,Potency,[6],inactive
Cc1ccccc1OP(=O)(Oc1ccccc1C)Oc1ccccc1C,Potency,[2],inactive
same,Potency,[7],inactive
same,Potency,[5],inactive
same,Potency,[6],inactive
FC(F)C(F)(F)OCC(Cn1cncn1)c1ccc(Cl)cc1Cl (centres undefined),Potency,[9],inactive
same,Potency,[3],60.8 µM (active)
same,Potency,[5],inactive
O=[N+]([O-])c1cccc2cccc([N+](=O)[O-])c12,Potency,[9],inactive
same,Potency,[2],inactive
same,Potency,[3],inactive
COc1ccc2c3c1O[C@H]1[C@H](O)CC[C@H]4[C@@H](C2)N(C)CC[C@@]341,Potency,[9],inactive
same,Potency,[10],inactive
same,Potency,[2],inactive
same,Potency,[3],inactive
same,Potency,[5],inactive
same,Potency,[6],inactive
